# From PubChem
# The full list was thinned out, with hits kept by preference.
# HTT promoter inh: Primary qHTS for Identification of Small Molecule Inhibitors of Huntingtin Promoter Activity; HEK293 HTT promoter firefly luciferase reporter, 24 h; Potency, µM (series often up to 57.5 µM), for the others: top-dose activity change, negative = inhibition, actives largely listed as inhibitors; 48,000 tested, 0.93% active; AID 1508623, 2021; note: potency is the fitted concentration of half-maximal effect; nearly all actives have a fitted effect of over 50% in size
#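 HEK293 cells carrying firefly luciferase reporters were seeded at 2,500 per well in Opti-MEM and cultured for 24 h. They were then treated with compounds at up to 57.5 uM final for 24 h at 37 degrees C before Dual-Glo luminescence readout.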
# NTMT1 inh: Primary qHTS for Inhibitors of N-terminal methyltransferase 1 (NTMT1): MTaseGlo Assay; N-terminal Xaa-Pro-Lys N-methyltransferase 1 (Homo sapiens), Q9BV86; NTMT1 MTase-Glo SAH luminescence, purified enzyme; Potency, µM (top dose mostly 114 µM), for the others: at the top dose activity change, negative = inhibition, most hits filed as inhibitors; 59,000 tested, 2.5% active; AID 1645870, 2021;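 note: potency is the fitted concentration of half-maximal effect; plate controls were DMSO vehicle for no effect and no enzyme for full effect; nearly all actives have a fitted effect of over 65% in size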
# Target sequence (Q9BV86 whole entry, looked up): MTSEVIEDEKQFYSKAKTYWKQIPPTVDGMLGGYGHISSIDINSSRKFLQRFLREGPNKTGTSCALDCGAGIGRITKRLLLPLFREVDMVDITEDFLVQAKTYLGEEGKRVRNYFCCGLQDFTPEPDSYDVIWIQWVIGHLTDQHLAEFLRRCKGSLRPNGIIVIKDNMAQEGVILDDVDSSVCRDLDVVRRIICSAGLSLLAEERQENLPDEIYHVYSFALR
# HTT-AS promoter: Primary qHTS for Identification of Small Molecule Activators of Huntingtin-Antisense Promoter Activity. HEK293 HTT-AS promoter firefly luciferase reporter, 24 h; response scale: percent change from vehicle, -100% = no light. Potency, µM (titrated, usually from 57.5 µM), inactives show at the highest dose activity change, positive = activation, usual class: activators. 48,000 tested, 0.24% active; note: potency is the fitted concentration of half-maximal effect; nearly all actives have a fitted effect of over 55% in size
#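 Firefly luciferase signal from promoter-reporter HEK293 cells was scaled between vehicle (0%) and zero RLU (-100%). Compounds were tested at final concentrations of up to 57.5 uM over 24 h at 37 degrees C. PTC124 at 50 uM final served as control inhibitor.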
# GALK inhibitor: qHTS Assay for Inhibitors of Human Galactokinase (GALK): NCGC Sytravon Library Screen | AID 1347072, 2019 | P51570 | recombinant GALK, Kinase-Glo ATP luminescence, 1 h | 44,000 tested, under 10 active | Potency, µM (top dose mostly 57.5 µM), inactives show at the top dose activity, negative = inhibition, most hits filed as inhibitors;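 note: plate controls were full GALK reaction for no effect and reaction lacking GALK for full effect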
#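 Human GALK (5 nM) was incubated with 35 uM ATP and 100 uM galactose in 20 mM HEPES pH 8.0 with MgCl2, NaCl, DTT and BSA for 1 h at room temperature. Remaining ATP was measured by Kinase-Glo Plus luminescence.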
# TSG101-PTAP inh: qHTS Validation Assay for Inhibitors of HIV-1 Budding by Blocking the Interaction of PTAP/TSG101: Sytravon Library Screen | Fluorescence polarization, FITC-PTAP peptide/Tsg101, 20 min | Tumor susceptibility gene 101 protein (Homo sapiens), Q99816 | 44,000 tested, under 10 active | Potency, µM (doses to about 115 µM), hits mostly inhibitors | AID 1347069, 2019; note: potency is the fitted concentration of half-maximal effect; 0% is about no effect
#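 Fluorescence polarization: Tsg101 binding domain (10 uM final) in 10 mM HEPES pH 7.5, 0.15 M NaCl, 0.01% Tween 20, 3 mM EDTA, 0.1 mM TCEP; compounds pinned; FITC-PTAP peptide 50 nM final; 20 min, r.t.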
# B2AR arrestin ag: qHTS assay of beta-arrestin-biased ligands of beta2-adrenergic receptor: NCGC Sytravon Library Screen | Beta-2 adrenergic receptor (Homo sapiens), P07550 | HTLA Tango cells, beta-arrestin recruitment, luciferase luminescence, 18 h | Potency, µM (highest dose often 46.1 µM), actives largely listed as activators | 44,000 tested, under 10 active | AID 1347077, 2019;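 note: potency is the fitted concentration of half-maximal effect; 0% = DMSO and full agonism = EC100 isoproterenol or metaproterenol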
#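 Ligand-induced beta-arrestin recruitment to recombinant beta2-AR is measured via a tTA-driven luciferase reporter in Tango cells after 18 hr compound exposure at 37 degrees C. Concentrations span up to 46 microM.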
# DYRK1A KinaseGlo: Assay for Inhibitors of Dual-Specificity Tyrosine-(Y)-Phosphorylation Regulated Kinase 1A (Kinase-Glo assay). recombinant DYRK1A, Kinase-Glo ATP depletion luminescence. Potency, µM (top dose mostly 76.9 µM), without a hit: at the highest dose activity change, negative = inhibition, usual class: inhibitors. 100 tested, 80% active. shares compounds with NTMT1 inh
# CLK4 KinaseGlo: Confirmation Assay for Inhibitors of CDC-like Kinase 4 (Kinase-Glo Assay): SAR round 2 | shares compounds with NTMT1 inh | recombinant Clk4, Kinase-Glo ATP luminescence, 4.5 h | Potency, µM (series often up to 76.9 µM), for the others: at the highest dose activity, negative = inhibition, actives largely listed as inhibitors | 90 tested, 90% active
# Target sequence (Q9HAZ1 whole entry, looked up): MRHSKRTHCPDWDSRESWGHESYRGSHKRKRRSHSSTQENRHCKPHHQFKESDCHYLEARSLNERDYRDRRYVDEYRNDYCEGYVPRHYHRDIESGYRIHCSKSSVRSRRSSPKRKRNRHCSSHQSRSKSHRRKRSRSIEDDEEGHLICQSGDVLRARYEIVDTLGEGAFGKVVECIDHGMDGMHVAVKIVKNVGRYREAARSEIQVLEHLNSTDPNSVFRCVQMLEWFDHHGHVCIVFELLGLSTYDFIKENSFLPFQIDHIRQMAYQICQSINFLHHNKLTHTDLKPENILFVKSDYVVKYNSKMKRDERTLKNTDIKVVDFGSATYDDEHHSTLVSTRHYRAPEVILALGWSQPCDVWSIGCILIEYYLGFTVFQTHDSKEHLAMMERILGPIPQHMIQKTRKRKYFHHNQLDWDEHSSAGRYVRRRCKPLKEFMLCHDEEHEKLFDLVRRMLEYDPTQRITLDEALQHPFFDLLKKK
# Sfp PPTase inh: qHTS Assay for Inhibitos of Bacillus subtilis Sfp phosphopantetheinyl transferase (PPTase): Chemistry Optimization Followup; shares compounds with NTMT1 inh; purified Sfp PPTase enzyme activity, qHTS; Potency, µM (doses to about 114 µM), inactives show top-dose activity change, negative = inhibition, hits mostly inhibitors; 230 tested, 78% active
# HM489 growth: qHTS for Inhibitos of Bacillus subtilis Sfp phosphopantetheinyl transferase (PPTase): Chemistry Optimization Followup in B. Subtilis HM489; B. subtilis HM489 (acpS-) growth, BacTiter-Glo, 5 h; 220 tested, 50% active; Potency, µM (top dose mostly 114 µM), for inactives: at the top dose activity change, negative = inhibition, usual class: inhibitors; shares compounds with NTMT1 inh; AID 540353, 2011
# Sfp gel opt: Gel-Based Assay for Inhibitos of Bacillus subtilis Sfp phosphopantetheinyl transferase (PPTase): Chemistry Optimization Followup; shares compounds with NTMT1 inh; purified Sfp PPTase, gel-based product detection; Potency, µM (highest dose often 250 µM), without a hit: at the highest dose activity change, negative = inhibition, usual class: inhibitors; 220 tested, 54% active
# Sfp SAR2: qHTS Assay for Inhibitors of Bacillus subtilis Sfp phosphopantetheinyl transferase (PPTase): SAR Round 2. Potency, µM (doses to about 57.1 µM), without a hit: at the highest dose activity change, negative = inhibition, hits mostly inhibitors. 230 tested, 87% active. AID 602370, 2012. shares compounds with NTMT1 inh. purified Sfp enzyme, PPTase activity, qHTS
# HSD17B4 inh: Extended Characterization of HPGD Inhibitors: Counterscreen Against HSD17b4; shares compounds with NTMT1 inh; purified HSD17B4, estradiol/NAD+, NADH fluorescence; Potency, µM (highest dose often 57.1 µM), for inactives: at the highest dose activity change, negative = inhibition, most hits filed as inhibitors; 230 tested, 10% active; AID 743187, 2013
# ALDH1A1 counter: Extended Characterization of HPGD Inhibitors: Counterscreen Against ALDH1A1. 230 tested, 93% active. recombinant ALDH1A1, NADH fluorescence, propionaldehyde/NAD+. shares compounds with NTMT1 inh. AID 743195, 2013. Potency, µM (series often up to 57.1 µM), for the others: at the highest dose activity change, negative = inhibition, most hits filed as inhibitors
# NNMT inh: Counterscreen qHTS for Inhibitors of N-terminal methyltransferase 1 (NTMT1): NNMT MTaseGlo assay; 120 tested, 10% active; shares compounds with NTMT1 inh; Potency, µM (series often up to 57.1 µM), without a hit: top-dose activity, negative = inhibition, actives largely listed as inhibitors; AID 1645878, 2021; NNMT MTase-Glo luminescence, SAH detection
# Numbers without * were called inactive; i = inactive; ? = inconclusive; . = no result shown; ! = not confirmed by another sample; [ ] = remark or other dose. Calls come from the whole dose curve; as a rule, active = well fitted curve in the direction sought with a large enough effect; inconclusive = small, poorly fitted or top-dose-only effect, or another doubt; inactive = no such curve, though single readings can be large; an effect the other way counts as inactive or inconclusive.
SMILES,HTT promoter inh,NTMT1 inh,HTT-AS promoter,GALK inhibitor,TSG101-PTAP inh,B2AR arrestin ag,others
COc1ccc(-c2cn3nc(N4CCCC(C(=O)Nc5ccc(Cl)cc5C)C4)sc3n2)cc1 (stereo not given),-6.4%,16.1%,-2.9%,4.0%,i,i,
O=C(c1ccc2c(c1)ncn2-c1cccc(C(F)(F)F)c1)N1CCCCC1,.,-0.5%[57.5 µM],.,.,.,.,HSD17B4 inh=-12.4%;ALDH1A1 counter=?
COc1ccc(NC(=S)N2CCN(c3cccc(C(F)(F)F)c3)CC2)nc1,.,?,.,.,.,.,Sfp PPTase inh=?;HM489 growth=6.8%;Sfp gel opt=-63.7%;Sfp SAR2=?;HSD17B4 inh=-14.6%;ALDH1A1 counter=3.41µM*
FC(F)(F)c1ccc(N2CCN(C(=S)Nc3ccccn3)CC2)cc1,.,?,.,.,.,.,Sfp PPTase inh=2.35µM*;HM489 growth=21µM*;Sfp gel opt=5.01µM*;Sfp SAR2=0.58µM*;HSD17B4 inh=-11.2%;ALDH1A1 counter=2.41µM*
CC#C[C@@H](CC(=O)O)c1ccc(OCc2cccc(-c3ccc(C(F)(F)F)cc3)c2)cc1,.,22.4µM*,.,.,.,.,NNMT inh=?
CN(CC1CCCO1)c1ncnc2ccc(-c3ccc4c(c3)OCO4)cc12 (stereo not given),.,9.8%,.,.,.,.,CLK4 KinaseGlo=0.0582µM*
C[C@@H](C(=O)Nc1ccc(Cl)cc1)C1CCC(c2ccnc3ccc(F)cc23)CC1 (stereo not given in full),.,9.0%,.,.,.,.,
O=C(O)c1ccc2c(c1)nc(Nc1cccc(Cl)c1)c1ccncc12,?,14.1µM*!,-11.3%,.,.,.,NNMT inh=?
CCOc1ccc(NC(=O)C(=O)NCc2ccco2)cc1,-18.1%[11.5 µM],-1.9%,15.6%,0.0%,i,i,
c1coc(-c2ccc3ncnc(NCc4cccs4)c3c2)c1,.,-13.9%,.,.,.,.,DYRK1A KinaseGlo=6.54µM*
CCc1ccc2oc(NC3=NC(c4[nH]ncc4Cl)C4=C(CCCC4=O)N3)nc2c1 (stereo not given),.,-2.5%,.,.,.,.,
N#CCC(C1CCCC1)n1cc(-c2ncnc3[nH]ccc23)cn1 (stereo not given),.,18.0%[57.5 µM],.,.,.,.,
Cc1ccnc(NC(=S)N2CCN(c3ccc(Br)cc3)CC2)c1,.,?,.,.,.,.,Sfp PPTase inh=5.91µM*;HM489 growth=23.5µM*;Sfp gel opt=7.94µM*;Sfp SAR2=1.82µM*;HSD17B4 inh=-13.3%;ALDH1A1 counter=3.41µM*
COc1cc(/C=C(\C#N)c2nc3ccccc3n2C)cc(OC)c1OC,42.1%,0.2%,?,0.0%,i,i,
FC1(F)Oc2ccc(-c3ccc4ncnc(NCc5cccs5)c4c3)cc2O1,.,6.4%,.,.,.,.,DYRK1A KinaseGlo=?
COc1cc(OC)c(C(CC(=O)N2CC(C)CC(C)C2)c2ccc3c(c2)OCO3)c(OCC(N)=O)c1 (stereo not given),.,13.5%[228 µM],.,.,.,.,
COc1cccc(NC(=S)N2CCN(c3ccc(C(F)(F)F)cc3[N+](=O)[O-])CC2)n1,.,?,.,.,.,.,Sfp PPTase inh=?;HM489 growth=?;Sfp gel opt=31.6µM*;Sfp SAR2=1.45µM*;HSD17B4 inh=-14.4%;ALDH1A1 counter=1.52µM*
Cc1ccc(-c2onc(C)c2C)cc1S(=O)(=O)N1CCOc2ccc(Cl)cc21,?,-11.9%,-91.4%,1.9%,i,i,
COc1cc(O)c(C(CC(=O)N2CCOCC2)c2ccc(C)cc2)c(OC)c1 (stereo not given),.,8.3%,.,.,.,.,
